# Measured values from PubChem BioAssay (Tox21).
# Records with an inconclusive call do not appear. Where a call stands in place of a potency, no number is given. Active and inactive are the calls of the source. Calls follow the shape of the dose curve; as a rule, active = well fitted inhibition curve with a large enough effect in the repeat runs; inconclusive = weak or mixed curves, or effect the other way; inactive = no such curve, though single readings can be large or run the other way.
# Target: Androgen receptor (Homo sapiens) (UniProt P10275)
# Assay: qHTS assay to identify small molecule antagonists of the androgen receptor (AR) signaling pathway using the MDA cell line (AID 743042; also: nearly all actives have a fitted effect of over 55% in size)
# Conditions: MDA-kb2 AR-luc, MMTV luciferase, R1881 antagonist, 16 h; series mostly up to 70.3 µM
# Procedure, shortened: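 MDA-kb2 breast carcinoma cells carrying MMTV-luciferase (AR/GR responsive) were co-treated with compounds and the agonist R1881 for 16 h at 37C. Inhibition read as ONE-Glo luminescence; CellTiter-Fluor fluorescence measured in parallel for cytotoxicity.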
# Potency is read from the fitted curve at half-maximal effect.
# Sequence of Androgen receptor (Homo sapiens) (P10275 whole entry, looked up): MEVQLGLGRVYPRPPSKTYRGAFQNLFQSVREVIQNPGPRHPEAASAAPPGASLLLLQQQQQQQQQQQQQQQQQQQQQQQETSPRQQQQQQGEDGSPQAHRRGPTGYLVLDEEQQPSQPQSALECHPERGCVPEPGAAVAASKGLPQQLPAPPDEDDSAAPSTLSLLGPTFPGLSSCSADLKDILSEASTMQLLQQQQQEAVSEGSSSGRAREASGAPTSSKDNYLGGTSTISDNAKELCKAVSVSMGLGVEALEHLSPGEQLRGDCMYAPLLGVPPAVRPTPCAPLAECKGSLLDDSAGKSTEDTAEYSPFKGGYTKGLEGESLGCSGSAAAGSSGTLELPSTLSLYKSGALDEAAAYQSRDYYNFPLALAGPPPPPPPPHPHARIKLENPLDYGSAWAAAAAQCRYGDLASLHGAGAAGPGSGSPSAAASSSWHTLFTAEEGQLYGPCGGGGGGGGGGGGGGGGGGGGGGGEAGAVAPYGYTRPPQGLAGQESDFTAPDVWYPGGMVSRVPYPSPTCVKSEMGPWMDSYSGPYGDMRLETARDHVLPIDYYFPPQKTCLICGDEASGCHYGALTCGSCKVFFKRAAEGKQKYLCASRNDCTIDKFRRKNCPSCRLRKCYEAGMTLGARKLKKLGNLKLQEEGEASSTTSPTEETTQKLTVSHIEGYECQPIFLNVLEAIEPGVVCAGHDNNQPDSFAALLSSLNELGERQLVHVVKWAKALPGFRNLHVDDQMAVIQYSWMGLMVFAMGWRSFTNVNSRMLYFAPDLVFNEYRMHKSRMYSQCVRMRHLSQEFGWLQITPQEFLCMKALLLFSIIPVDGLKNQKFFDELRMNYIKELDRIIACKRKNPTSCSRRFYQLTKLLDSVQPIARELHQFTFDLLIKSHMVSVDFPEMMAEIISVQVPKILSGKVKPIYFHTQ
row,Structure (SMILES),Potency
1,C=C(C)C(=O)OC(C)C,inactive
2,COc1ccccc1OC(=O)Oc1ccccc1OC,inactive
3,O=C(O)COC(=O)Cc1ccccc1Nc1c(Cl)cccc1Cl,inactive
4,NC(=S)N/N=C/c1cccnc1,inactive
5,CC(=O)SCc1ccco1,inactive
6,NC(N)=NN=C(/C=C/c1ccc([N+](=O)[O-])o1)/C=C/c1ccc([N+](=O)[O-])o1,5.96 µM (active)
